FBA Mtb inh – Mtb FBA enzyme inhibitors, primary screen, biochemical, fluorescence, strain H37Rv | actives 2.3% (n = 360,000) | inhibition, % at 1 µM | Fructose-bisphosphate aldolase (Mycobacterium tuberculosis (strain ATCC 25618 / H37Rv)), … | purified M. tuberculosis FBA, fluorescence read-out | AID 588726, 2011; in the data active = inhibition above about 27%;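 note: 0% = vehicle and 100% = reference inhibitor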
GDH-TPI counter – GDH-TPI coupling enzyme inhibitors, primary screen, artefact control for M. tuberculosis FBA inhibitor project, biochemical, absorbance, full deck. GDH-TPI coupled enzyme counterscreen, NADH absorbance. inhibition, % at 4.8 µM. actives 1.2% (n = 360,000). AID 588335, 2011; in the data active = inhibition above about 30%;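 note: 0% = DMSO wells and 100% = wells lacking the enzyme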
Mtb UGM inh – M. tuberculosis UGM enzyme inhibitors, primary screen, biochemical, fluorescence polarization, single point; inhibition, % at 10 µM; UDP-galactopyranose mutase (Mycobacterium tuberculosis (strain ATCC 25618 / H37Rv)), …; actives 0.06% (n = 320,000); purified UGM, fluorescence polarization probe displacement; in the data active = inhibition above about 10%, passing the limit was not always enough
Rv3671c protease – Rv3671c serine protease inhibitors, primary screen, biochemical, fluorescence polarization, M. tuberculosis H37Rv; actives 0.048% (n = 320,000); P9WHR9; inhibition, % at 5.96 µM; in the data active = inhibition above about 38%;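 note: extracellular domain of Rv3671c used as enzyme; 0% = enzyme with DMSO and 100% = no enzyme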
Target sequence (P9WHR9 whole entry, looked up, the tested form may be a part): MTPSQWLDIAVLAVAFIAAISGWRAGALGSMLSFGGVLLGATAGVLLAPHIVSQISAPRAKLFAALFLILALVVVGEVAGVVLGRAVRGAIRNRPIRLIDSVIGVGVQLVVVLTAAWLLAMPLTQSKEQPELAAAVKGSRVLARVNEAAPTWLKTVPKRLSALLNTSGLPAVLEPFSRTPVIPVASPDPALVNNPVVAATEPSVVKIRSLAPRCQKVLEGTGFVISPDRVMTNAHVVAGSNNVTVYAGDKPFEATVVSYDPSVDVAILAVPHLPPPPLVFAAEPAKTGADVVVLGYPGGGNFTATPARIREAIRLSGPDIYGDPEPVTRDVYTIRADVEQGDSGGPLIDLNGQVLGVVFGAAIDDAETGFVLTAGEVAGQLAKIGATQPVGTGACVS
RecA splice inh – Mtb RecA intein splicing inhibitors, primary screen, biochemical, fluorescence, HTS | actives 0.75% (n = 290,000) | cell-free RecA intein splicing | Protein RecA (Mycobacterium tuberculosis (strain ATCC 25618 / H37Rv)), P9WHJ3 | inhibition, % (no concentration beside the values); in the data active = inhibition above about 30%;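 note: 0% = vehicle wells and 100% = reference inhibitor control wells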
Vc quorum ag – inducers of Vibrio cholerae quorum light production without autoinducers, primary screen, BH1578 luxS cqsA deficient, single point. V. cholerae BH1578 lux reporter, luminescence, 6 h. activation, % at 18.7 µM. actives 0.16% (n = 350,000); in the data active = activation mostly above about 9.7%, no sharp cut-off
Numbers without * were called inactive; i = inactive; nt = no result given; + = active, no number. Compounds with a hit are over-represented: about 4.1% of the library has one in this group of screens.

SMILES	FBA Mtb inh	GDH-TPI counter	Mtb UGM inh	Rv3671c protease	RecA splice inh	Vc quorum ag
Cn1c(=O)n(Cc2ccccc2)c2ccccc21	0.9	5.7	1.2	2.9	3.1	-0.4
Cn1c(NC(=O)c2ccc(F)cc2)c(-c2cccs2)c(=O)c2ccccc21	-0.5	19.1	0.8	0.2	-1.4	-0.5
O=C(NNS(=O)(=O)c1ccccc1Cl)C1COc2ccccc2O1 (centres undefined)	0.5	-2.5	-2.8	6.5	nt	i
CCN(CCCCN1C(=O)c2ccccc2C1=O)c1ccc2c(c1)C(=O)N(C)C2=O	1.5	43.4*	3.5	-10.6	-7.8	i
CC(=O)Nc1cc(-c2cccc(NS(C)(=O)=O)c2)cn2c(-c3ccccc3)cnc12	8.8	-2.2	nt	nt	nt	i
COc1ccccc1NS(=O)(=O)c1ccc(N/N=C/c2ccccc2OCC(=O)O)c([N+](=O)[O-])c1	-5.6	34.9*	2.4	17.2	-1.7	0.6
CC(Nc1c[nH]c(=O)[nH]c1=O)c1ccccc1 (centres undefined)	0.7	1.5	0.0	nt	61.2*	0.7
COc1ccc(C(=O)NNC2=CC(=O)CC(C)(C)C2)cc1	-0.1	13.6	0.4	-1.1	0.0	-0.2
CC(=O)c1ccc(Nc2cc(C)nc3nc(C)nn23)cc1	-0.7	30.7*	-2.0	-3.5	2.2	-0.4
COc1ccc(-c2nnn(CC(=O)Nc3ccc4c(c3)OCCO4)n2)cc1OC	1.7	3.5	-0.4	0.6	nt	i
Cc1ccsc1/C=N\Nc1cn[nH]c(=O)c1Cl	-3.0	29.9	1.9	6.8	-2.4	-0.3
CCOC(=O)c1cc2c(C)nn(-c3ccccc3)c2s1	15.7	-1.2	-1.5	8.2	-3.4	0.6
Cc1c(C(=O)O)sc(S(=O)(=O)N2CCN(C(=O)CC(C)c3ccccc3)CC2)c1C(=O)O (centres undefined)	-1.6	8.4	nt	nt	nt	i
Cc1c(Br)c([N+](=O)[O-])nn1C(C)C(=O)Nc1ccc2c(c1)OCO2 (centres undefined)	0.9	14.0	2.5	2.1	2.6	55.2*
CCCCC(=O)Nc1nc(-c2ccc(S(=O)(=O)N3CCOCC3)cc2)cs1	36.1*	-1.0	-1.1	-11.5	0.9	-0.4
O=C(Cn1ncc2c1-c1ccccc1OC2)Nc1ccc(Cl)cn1	4.3	1.3	-1.3	-9.5	1.2	-0.6
O=C1Nc2ccc([N+](=O)[O-])cc2C1(O)N1CCCCCC1 (centres undefined)	-0.6	33.5*	-5.5	-4.4	-0.4	-0.2
CCN(CC)S(=O)(=O)c1ccc(C(=O)Nn2cnnc2)cc1	3.7	-3.9	-0.4	-0.6	-1.0	-0.1
CN(C)c1ccc(/C=N/NC(=O)c2ccn(C)n2)cc1	-3.0	33.1*	-1.0	8.1	-2.2	-2.0
CCOc1ccccc1N1CCN(Cc2cccc(OC)c2OC)CC1	-3.0	10.1	-0.5	2.3	-5.2	i
O=C(CN1CCN(C2CCCCC2)CC1)Nc1cccc2ccccc12	1.6	31.7*	-0.7	4.5	-1.6	-0.2
Cn1c(O)c(N=NC(=N)N)c2ccccc21	-1.7	40.0*	3.7	5.1	0.9	-0.2
CC(C)NC(=O)C1(C)CCCN1C(=O)c1ccccc1Br (centres undefined)	0.7	10.8	nt	nt	nt	-4.5
O=C(CCS(=O)(=O)Cc1ccccc1)N1CCN(c2ccccc2)CC1	-4.0	1.9	2.6	-7.5	0.7	-0.2
COc1ccc(/C=N/NC(=O)C(=O)N2CCCC2)cc1	-0.8	5.5	-0.8	-10.8	-0.6	-0.9
SMILES	FBA Mtb inh	GDH-TPI counter	Mtb UGM inh	Rv3671c protease	RecA splice inh	Vc quorum ag
Cc1nn(C)c(C)c1NC(=O)COc1ccc(Cl)cc1Br	-0.2	2.2	-1.9	-17.7	nt	i
Cc1ccccc1N(CC(=O)NC1CCCC1)C(=O)C1(C)CC(=O)N=C2C=CC(Cl)=CN21 (centres undefined)	155.0*	8.1	0.5	-5.8	-3.3	i
CS(=O)(=O)c1cc(C(=O)O)cc(NCc2ccccc2)c1Oc1ccccc1	13.1	12.4	nt	nt	nt	-0.6
COC(=O)/C(C#N)=C/c1c(Oc2cccc(C)c2)nc2ccccn2c1=O	2.0	13.2	-4.2	5.2	9.9	0.5
Cc1n[nH]c(C)c1NC(=O)c1cc([N+](=O)[O-])ccc1Cl	142.2*	5.2	0.4	-2.4	-1.1	-1.0
COc1ccc(C2CC(c3cccc(C(F)(F)F)c3)=NN2c2ccc(S(N)(=O)=O)cc2)cc1 (centres undefined)	+	4.2	nt	nt	nt	i
COCCNC(=O)C1CCCN(C(=O)/C=C/c2ccccc2)CC1 (centres undefined)	0.6	-0.9	nt	nt	nt	-0.3
CCOC(=O)c1c(S(=O)(=O)N(C)Cc2ccccc2)c(C)n(C)c1C	1.1	6.7	3.1	1.4	5.2	-0.2
COc1ccc(NC(=O)CCS(=O)(=O)c2ccc3c(c2)CCN3C(C)=O)cc1	-1.0	7.8	-0.6	-3.5	-2.4	-0.3
CSc1ccc(/C=C(/NC(=O)c2ccco2)C(=O)NCc2ccco2)cc1	0.9	41.2*	-0.7	nt	-1.3	i
O=C(OCc1cnc(Cl)s1)c1ccccc1Cl	-0.1	0.4	nt	0.4	1.9	-0.9
CCOC(=O)c1ccc(N2C(=O)c3n[nH]c(-c4ccco4)c3C2c2ccc([N+](=O)[O-])cc2)cc1 (centres undefined)	-1.2	14.2	1.2	-151.3	31.9*	i
CN(C(=O)NC1CCCCC1)[C@H]1C[C@H]2c3[nH]c4ccccc4c3CCN2C(=O)[C@H]1CO	151.8*	17.5	nt	nt	nt	i
O=C(CC1OC(=O)c2ccccc21)c1ccco1 (centres undefined)	-2.5	41.4*	-7.5	3.3	-0.8	i
O=C(COC(=O)c1cc(-c2cccc3ccccc23)nc2ccccc12)NC1CCS(=O)(=O)C1 (centres undefined)	-1.4	15.5	-0.1	20.5	5.1	-0.1
COc1ccccc1/C=C/C=N/NC(=O)c1cccs1	-0.3	45.2*	1.1	-8.5	0.2	-0.2
CCc1cc2c(=O)c(-c3nc4ccccc4n3C)coc2c(CN2CCCC(C)C2)c1O (centres undefined)	11.4	34.0*	-1.3	-11.1	-4.2	-2.1
Cc1cc(=O)oc(C)c1C(=O)NCCC(C)C	-0.5	31.8*	-1.6	1.0	0.5	4.0
COCCCNC(=O)c1cc2c(=O)n3cccc(C)c3nc2n(C(C)C)c1=N	+	-0.9	1.3	-1.1	-407.8	i
CC(C)CC(=O)OC1C(N2CCOCC2)c2c(ccc(/C=C/C(=O)N3CCOCC3)c2O)OC1(C)C (centres undefined)	6.1	31.3*	-0.4	-4.7	0.2	-0.2
C=CCn1c(-c2cccs2)nc2nc3ccccc3nc21	+	24.8	1.2	-4.8	-1.8	i
CCN(c1ccccc1)S(=O)(=O)c1cc(C(=O)Oc2ccc3c(C)cc(=O)oc3c2)ccc1C	+	1.9	-0.8	-11.9	-0.1	-0.3
